40 molecules from PubChem BioAssay (Tox21) can be followed below.

Inconclusive results are not listed. Entries that show only a call come without a potency. The source made the active and inactive calls. Calls come from the whole dose curve; as a rule, active = well fitted activation curve with a large enough effect in the repeat runs; inconclusive = weak or mixed curves, or effect the other way; inactive = no such curve, though single readings can be large or run the other way.
Potency is the fitted concentration of half-maximal effect.

This assay is described as follows: qHTS assay to identify small molecule agonists of the retinoic acid receptor (RAR) signaling pathway (AID 1159553). As to conditions: C3RL4 RARE luciferase reporter, agonist, 6 h; series mostly up to 73.3 µM. The source says: National Center for Advancing Translational Sciences [NCATS] NIH Chemical Genomics Center [NCGC] U.S. Environmental Protection Agency [EPA] National Institutes of Environmental Health Sciences [NIEHS] National Toxicology Program [NTP] Assay overview: All-trans Retinoic acid (atRA) is the potent natural metabolite of retinol and plays an important role in normal embryonic development and maintenance of cellular phenotype in adult animals. atRA is the activating ligand for the retinoic acid receptors (RARs) which form heterodimers with retinoid X receptors (RXRs) on the retinoic acid response element (RARE). Through activation of the RAR/RXRs nuclear receptors, atRA regulates the transcription of a large number of protein-coding genes and regulatory RNAs. Intracellular levels of atRA are controlled by the retinol signaling pathway (RSP) that regulates the biosynthesis and catabolism of atRA to maintain physiological levels. Chemicals that interfere with the RSP can cause abnormal intracellular levels of atRA and therefore are potential developmental toxicants. To assess compounds for the potential adverse effect on embryonic development through interfering with retinol signaling, a cell-based RARE luciferase reporter gene assay was used. C3RL4 cell line (OARSA/CFSAN/FDA, Laurel, MD) was used to screen Tox21 10K compound library for identifying activators of the RSP.
Assay Protocol Summary: C3RL4 cells were seeded at 1,000/well in 5 uL of assay medium into white solid 1,536-well tissue culture plates (Greiner Bio-One North America Inc. Monroe, NC) using a Multidrop Combi (Thermo Scientific, Waltham, MA) dispenser. After incubation at 37 C and 5% CO2 for an overnight, 23 nL of compounds dissolved in DMSO, positive control or DMSO only were transferred by a Pintool station (Kalypsys, San Diego, CA). After 6 hr incubation at 37 C and 5% CO2, 5 uL of Amplite Luciferase reagent (AAT Bioquest Inc. Sunnyvale, CA) was added to each assay plate using a Flying Reagent Dispenser (FRD) (Aurora Discovery, San Diego, CA). Luminescence was quantified on a ViewLux plate reader (PerkinElmer, Waltham, MA) after 30 min incubation at room temperature.
On to `O=C1CCN(c2ccccc2)N1`, for which the Potency entry was “inactive”.
The entry for `COc1cc(C)ccc1C(C)C` is “inactive”; for `COC(C)CCO` (stereo not given) it is “inactive”.
For `CN1CCN(C2=Nc3cc(F)ccc3Cc3ccccc32)CC1`, the Potency result is “inactive”.
To `CC(C)(C)c1cccc(O)c1` belongs “inactive”; to `CC1(C)C(=O)N(Cl)C(=O)N1Br`, “inactive”; to `Cc1onc(-c2ccccc2)c1C(=O)Cl`, “inactive”.
The entry for `CC(C)OC(C)C` is “inactive”.
For `CCOC(=O)[C@H](CCc1ccccc1)N[C@@H](C)C(=O)N1Cc2cc(OC)c(OC)cc2C[C@H]1C(=O)O`, the Potency result was “inactive”.
The entry for `CCOC(=O)COc1ccc2c(c1)CC(NCC(O)c1cccc(Cl)c1)CC2` (stereo not given) is “inactive”; for `C1CCOC1` it is “inactive”.
The entry for `CC1=CC(=O)CC(C)(C)C1=O` is “inactive”.
`CC(C)NCC(O)COc1ccc(CCOCC2CC2)cc1` (stereo not given): the Potency entry is “inactive”.
To `O=C(CC(=O)C(F)(F)F)c1ccccc1` belongs 22 µM (active); to `CCCN(CCC)C(=O)C(CCC(=O)O)NC(=O)c1ccccc1` (stereo not given), “inactive”; to `C=CCc1cc(OC)c(O)c(C(=O)NCCO)c1`, “inactive”.
The figure for `Nc1ccc(Oc2ccc(N)c(N)c2)cc1` is 1.72 µM (active).
The entry for `CC(C)(CO)[C@@H](O)C(=O)NCCC(=O)O` is “inactive”; for `CC(=O)OC(C)OC(C)=O` it is “inactive”; for `CCCNC(C)(C)COC(=O)c1ccccc1` it is “inactive”.
In the case of `CCCCCCC`, the Potency result is “inactive”.
To `CCC(=O)O[C@]1(C(=O)SCF)[C@H](C)C[C@H]2[C@@H]3C[C@H](F)C4=CC(=O)C=C[C@]4(C)[C@@]3(F)[C@@H](O)C[C@@]21C` belongs “inactive”; to `CC(C)C[C@H](NC(=O)OCC1c2ccccc2-c2ccccc21)C(=O)O`, 1.72 µM (active); to `Cc1nc(N)nc(N)c1-c1ccc(Cl)c(Cl)c1`, “inactive”.
To `O=C(O)c1cccc(Cl)c1Cl` belongs “inactive”.
To `C=Cc1ccccc1` belongs “inactive”; to `NCCCN1CCN(CCCN)CC1`, “inactive”.
As for `O=C1Nc2ccc([N+](=O)[O-])cc2C1=O`, the Potency entry was “inactive”.
In the case of `CN(CC1(C)CCCO1)S(=O)(=O)c1ccc(Cl)c(S(N)(=O)=O)c1` (stereo not given), the Potency result is “inactive”.
The entry for `CO[C@@]1(NC(=O)CSCC#N)C(=O)N2C(C(=O)O)=C(CSc3nnnn3C)CS[C@@H]21` is “inactive”.
For `CN1[C@@H]2CC[C@H]1CC(OC(=O)c1c[nH]c3ccccc13)C2` (stereo not given in full), the Potency result was “inactive”.
Regarding `COC(=O)N[C@H](C(=O)N[C@@H](Cc1ccccc1)[C@@H](O)CN(Cc1ccc(-c2ccccn2)cc1)NC(=O)[C@@H](NC(=O)OC)C(C)(C)C)C(C)(C)C`, the Potency result was “inactive”.
To `CCCCCCCCOC(=O)CCCCCCCCC(=O)OCCCCCCCC` belongs “inactive”; to `Cc1ccc([N+](=O)[O-])cc1Cl`, “inactive”.
To `CN1CCN(N)CC1` belongs “inactive”; to `CC(C)NC[C@@H](O)COc1cccc2ccccc12`, “inactive”.
To `NS(=O)(=O)c1cc(-c2nn[nH]n2)c(NCc2cccs2)cc1Cl` belongs “inactive”; to `CC1(C)S[C@@H]2[C@H](NC(=O)C(C(=O)O)c3ccccc3)C(=O)N2[C@H]1C(=O)O` (stereo not given in full), “inactive”; to `CCCCCCOc1ccc(N)cc1`, 10.9 µM (active).
Regarding `OCCN(CCO)c1ccccc1`, the Potency result was “inactive”.
